SF-1 inh: blocks the human nuclear receptor SF-1; Q13285; CHO-K1 Gal4-SF-1 LBD luciferase reporter; inhibition, % at 10 µM; 65,000 compounds, 0.55% hits;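 active means inhibition above the mean inhibition of all tested compounds plus 3 SD, cut at about 48% in these data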;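 further: 0% = SF-1 transfected cells with DMSO and 100% = mock-transfected cells lacking SF-1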
Target sequence (Q13285 whole entry, looked up, the tested form may be a part): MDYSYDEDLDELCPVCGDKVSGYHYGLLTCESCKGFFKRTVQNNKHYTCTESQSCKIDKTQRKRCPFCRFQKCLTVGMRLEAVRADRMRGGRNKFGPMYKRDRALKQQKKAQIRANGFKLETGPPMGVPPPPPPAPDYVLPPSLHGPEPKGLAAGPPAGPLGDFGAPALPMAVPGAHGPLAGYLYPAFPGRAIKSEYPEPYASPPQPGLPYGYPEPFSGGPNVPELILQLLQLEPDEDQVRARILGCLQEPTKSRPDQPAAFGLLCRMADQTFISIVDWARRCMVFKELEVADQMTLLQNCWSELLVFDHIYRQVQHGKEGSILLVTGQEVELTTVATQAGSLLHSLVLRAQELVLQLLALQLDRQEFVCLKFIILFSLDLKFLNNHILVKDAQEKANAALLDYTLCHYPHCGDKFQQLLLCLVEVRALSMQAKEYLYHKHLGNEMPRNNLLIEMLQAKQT
An asterisk follows results filed as active. Only a selection was taken, and hits are over-represented in it overall.

What do the screens show for `Cn1c(SCc2ccc(F)cc2)nnc1-c1cccs1`?
SF-1 inh: -51

What do the screens show for `O=C(Cn1cc2c(n1)CCCC2)Nc1cc(-c2cccc(Cl)c2)no1`?
SF-1 inh: -9

How did CCO/C=C/C(O)(CNC(=O)COc1ccccc1F)C(F)(F)F (stereo unspecified) do in these assays?
SF-1 inh: 8

What do the screens show for `COc1ccc2sc(NC(C)=O)nc2c1`?
SF-1 inh: -50

Results for Cc1ccc(S(=O)(=O)NCC(=O)OCN2C(=O)c3ccccc3C2=O)cc1 ?
SF-1 inh: 1

How did Cc1noc(C)c1COC(=O)c1cc2c3ccccc3n(C)c2s1 do in these assays?
SF-1 inh: 1

What do the screens show for `CCc1c(C)nc2ncnn2c1NCCc1ccc(OC)cc1`?
SF-1 inh: 85*

What do the screens show for `COc1cccc(NC(=O)CN2CCN(c3ccccc3F)CC2)c1`?
SF-1 inh: -14

How did O=C(NCc1ccccn1)C1CC(=O)N(C2CCCC2)C1 (stereo unspecified) do in these assays?
SF-1 inh: -8

Results for O=C(CSc1nnc(Cc2ccccc2)o1)N1CCOCC1 ?
SF-1 inh: -21

Results for CCOC(=O)c1nnn(-c2nonc2N)c1COc1ccccc1 ?
SF-1 inh: 6

How did Cc1c(C(=O)OCCOC(C)C)[nH]c2c1C(=O)CC(C)(C)C2 do in these assays?
SF-1 inh: 8

How did Cc1nc2ccc(NC(=O)Cn3cnc4c3c(=O)n(C)c(=O)n4C)cc2s1 do in these assays?
SF-1 inh: 3

Results for CS(=O)(=O)N1CCCC(C(=O)NCCN2CCC(Cc3ccccc3)CC2)C1 (stereo unspecified) ?
SF-1 inh: -15

Results for Cc1occc1C(=O)Nc1ccc2c(c1)OCO2 ?
SF-1 inh: -53

What do the screens show for `CN(C1CCCCC1)S(=O)(=O)c1ccc(-n2cnnn2)cc1`?
SF-1 inh: 26

How did COc1ccc(CCn2c(-c3ccco3)nc3nc4ccccc4nc32)cc1 do in these assays?
SF-1 inh: -29

What do the screens show for `CCCCS(=O)(=O)/C=C\C=C/S(=O)(=O)CCCC`?
SF-1 inh: 96*

How did CCN(CC)c1ccc2cc(-c3nnc(-c4ccncc4)o3)c(=O)oc2c1 do in these assays?
SF-1 inh: -73

Results for COCCNc1nc2c(c(=O)n(C)c(=O)n2C)n1Cc1cccc(C)c1 ?
SF-1 inh: -2

Results for ONC(=Nc1ccccc1)C(=Nc1ccccc1)NO ?
SF-1 inh: 7

Results for O=C(Cn1ncn2c(cc3ccccc32)c1=O)NCc1ccco1 ?
SF-1 inh: -8

What do the screens show for `CCS(=O)(=O)Nc1cc(-c2nc3cccnc3s2)ccc1C`?
SF-1 inh: -71

How did CCn1c(CNc2cccc(Cl)c2)nnc1SCc1ccccc1 do in these assays?
SF-1 inh: 13

Results for O=C(NCCOc1ccccc1)c1ccc2c(c1)OCO2 ?
SF-1 inh: 59*

What do the screens show for `Cc1cccc(CN2CCC(CNC(=O)C3CCCN(S(=O)(=O)c4cnc[nH]4)C3)CC2)c1` (stereo unspecified)?
SF-1 inh: -3

How did Cc1cnc(C(=O)Nc2cccc3cccnc23)cn1 do in these assays?
SF-1 inh: 61*

Results for Cn1c(=O)c2c(nc(NC(Cc3ccccc3)C(=O)O)n2Cc2ccccc2)n(C)c1=O (stereo unspecified) ?
SF-1 inh: 9

Results for O=S(=O)(Nc1cccc2ncccc12)c1cccs1 ?
SF-1 inh: 96*

Results for Cn1cnnc1SCc1ccc(-c2ccc(Br)cc2)o1 ?
SF-1 inh: 5

What do the screens show for `Cc1ccc2cc3cc(C(=O)N(C)C4CCCCC4)oc3nc2c1`?
SF-1 inh: -77

How did Cc1cnc(NC(=O)CN2CCN(c3ccccn3)CC2)s1 do in these assays?
SF-1 inh: 61*

Results for CC12CC(NC(=O)N1c1ccc(C(=O)N3CCN(c4ccc(F)cc4)CC3)cc1)c1ccccc1O2 (stereo unspecified) ?
SF-1 inh: -2

Results for Cc1nc2cc(Cl)c(Cl)cc2nc1C ?
SF-1 inh: -64

What do the screens show for `Cc1cc(C)nc(SCC(=O)N2CCCCC2)n1`?
SF-1 inh: 8

How did Cc1c(NC(=O)C(CC(=O)O)NCc2ccco2)c(=O)n(-c2ccccc2)n1C (stereo unspecified) do in these assays?
SF-1 inh: -1

What do the screens show for `CC(=O)OC1CC2(C)C(=O)CCC2C2CCc3cc(O)ccc3C12` (stereo unspecified)?
SF-1 inh: 8

Results for CC1(C)C2CCC1(C)C(OC(=O)CSc1nc(N)cc(=O)[nH]1)C2 (stereo unspecified) ?
SF-1 inh: -10

How did CCOC(=O)N1CCN(S(=O)(=O)c2ccc3c(c2)CCN3C(=O)CC)CC1 do in these assays?
SF-1 inh: 20

Results for COc1cccc(-c2nc(CS(=O)(=O)CC(=O)N3CCN(C)CC3)c(C)o2)c1 ?
SF-1 inh: -7

How did CCOC(=O)N1CCC(NC(=O)C2CCCN(Cc3nc(-c4cccc(Cl)c4)oc3C)C2)CC1 (stereo unspecified) do in these assays?
SF-1 inh: 58*

What do the screens show for `CCc1sc(C(=O)N2CCN(S(C)(=O)=O)CC2)cc1Br`?
SF-1 inh: 5

How did Brc1cccc(-c2nnc(-c3ccccc3)o2)c1 do in these assays?
SF-1 inh: -60

Results for CCCCC1CCC(c2nc(-c3ccccn3)no2)CC1 (stereo unspecified) ?
SF-1 inh: -52

What do the screens show for `COc1ccccc1C(=O)Nc1cccc(N(C)S(C)(=O)=O)c1`?
SF-1 inh: 0

Results for Cc1cccc2cc(C#N)c(SCC(=O)N3CC(=O)Nc4ccccc43)nc12 ?
SF-1 inh: 64*

How did COc1ccc(NC(=O)Cn2c(=O)sc3ccccc32)c(OC)c1 do in these assays?
SF-1 inh: 12

What do the screens show for `COc1cccc(-c2nnc(NC(=O)c3ccc(S(=O)(=O)N4CC(C)OC(C)C4)cc3)o2)c1` (stereo unspecified)?
SF-1 inh: 49*

Results for Cc1cc(C)n(-c2nc3c(c(=O)[nH]c(=O)n3C)n2CC(C)C)n1 ?
SF-1 inh: -29

How did C=CCOC(=O)c1[nH]c2c(c1C)C(=O)CC(c1cc(OC)c(OC)c(OC)c1)C2 (stereo unspecified) do in these assays?
SF-1 inh: 52*

Results for Cc1ccc2[nH]c(-c3cccc(N)c3)cc2c1 ?
SF-1 inh: -51

What do the screens show for `CN(C)c1nc(N)nc(-c2nc3ccccc3s2)n1`?
SF-1 inh: -54

How did c1ccc(-n2ncc3c(NC4CCCCCC4)ncnc32)cc1 do in these assays?
SF-1 inh: -91

What do the screens show for `O=C(Nc1nc2ccccc2s1)c1ccc(Cl)s1`?
SF-1 inh: -98

What do the screens show for `O=C(CCC(=O)c1ccc[nH]1)c1ccc(Cl)cc1`?
SF-1 inh: -52

Results for COc1ccc(NC(=O)C2CCN(c3nc(C)nc4c3CCC4)CC2)cc1 ?
SF-1 inh: -11

How did COc1cc(C(=O)Oc2c(CN3CCOCC3)cc(Cl)c3cccnc23)cc(OC)c1OC do in these assays?
SF-1 inh: 55*

How did COc1ccc(CNc2ccc3c(c2)nc(C)n3C)cc1 do in these assays?
SF-1 inh: -79

What do the screens show for `COc1ccc(CC(=O)Nc2ccc(-c3nnc(-c4ccccc4)o3)cc2)cc1OC`?
SF-1 inh: 77*

How did CC(C)CC1NC(=O)N(CC(=O)c2ccc3c(c2)OCCO3)C1=O (stereo unspecified) do in these assays?
SF-1 inh: -84
